PubChem BioAssay (NCI)
Compounds without any hit were thinned out: in the full panel of roughly 83,000, 20% have a hit.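 Cells were grown in 96-well plates and exposed to the test compound at a single concentration for 48 hours; results are reported as percent growth, with values below 10 considered active.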 The source made the active and inactive calls.

Experiments:
Experiment in all cases: NCI-60 one-dose screen, 48 h (100 = growth as untreated, 0 = no growth, -100 = all killed)
DU-145 prostate = settings: 10 µM unless noted
K-562 leukemia = settings: 10 µM unless noted
MALME-3M melanoma = settings: 10 µM unless noted
RXF 393 renal = settings: 10 µM unless noted
SF-295 CNS = settings: 10 µM unless noted
UACC-257 melanoma = settings: 10 µM unless noted
HCT-15 colon = settings: 10 µM
HT29 colon = settings: 10 µM unless noted
SNB-75 CNS = settings: 10 µM unless noted
SNB-19 CNS = settings: 10 µM unless noted
PC-3 prostate = settings: 10 µM unless noted
LOX IMVI melanoma = settings: 10 µM unless noted
CAKI-1 renal = settings: 10 µM unless noted
A498 renal = settings: 10 µM unless noted
HL-60(TB) leukemia = settings: 10 µM unless noted
MOLT-4 leukemia = settings: 10 µM
T-47D breast = settings: 10 µM unless noted
BT-549 breast = settings: 10 µM
HCC-2998 colon = settings: 10 µM unless noted
SK-MEL-5 melanoma = settings: 10 µM unless noted

Measured: growth

O=C(O)c1[nH]c(=O)[nH]c(=O)c1F
inactive: DU-145 prostate 96.6% | K-562 leukemia 107% | MALME-3M melanoma 113% | RXF 393 renal 103% | SF-295 CNS 89.2% | UACC-257 melanoma 103% | HCT-15 colon 93.6% | HT29 colon 106% | SNB-75 CNS 99% | SNB-19 CNS 91.4% | PC-3 prostate 95.6% | LOX IMVI melanoma 84.6% | CAKI-1 renal 66.8% | A498 renal 82.5% | HL-60(TB) leukemia 117% | MOLT-4 leukemia 49.7% | T-47D breast 104% | BT-549 breast 111% | HCC-2998 colon 64.9%

N#Cc1ncc(/N=C/c2ccc(N(CCCl)CCCl)cc2)s1
active: CAKI-1 renal 7.36%
inactive: DU-145 prostate 49.2% | K-562 leukemia 37.6% | RXF 393 renal 84.7% | SF-295 CNS 58.4% | UACC-257 melanoma 82.4% | HCT-15 colon 50.6% | HT29 colon 91.6% | SNB-75 CNS 61.6% | SNB-19 CNS 89% | PC-3 prostate 66.9% | SK-MEL-5 melanoma 88.4% | LOX IMVI melanoma 61.3% | A498 renal 88.2% | HL-60(TB) leukemia 39.3% | MOLT-4 leukemia 42.7% | T-47D breast 64.2% | BT-549 breast 66% | HCC-2998 colon 96.8%

CN(C)P1(N(C)C)=NP(N(C)C)(N(C)C)=NP(N(C)C)(N(C)C)=N1
inactive: DU-145 prostate 110% | K-562 leukemia 102% | MALME-3M melanoma 106% | RXF 393 renal 109% | SF-295 CNS 101% | UACC-257 melanoma 93.6% | HCT-15 colon 101% | HT29 colon 104% | SNB-75 CNS 90.3% | SNB-19 CNS 103% | PC-3 prostate 90% | SK-MEL-5 melanoma 107% | LOX IMVI melanoma 92.7% | CAKI-1 renal 79% | A498 renal 108% | HL-60(TB) leukemia 100% | MOLT-4 leukemia 102% | T-47D breast 103% | BT-549 breast 105% | HCC-2998 colon 111%

CCOC(=O)/C=C(\C)Nc1ccc(N/C(C)=C/C(=O)OCC)c2c1Oc1ccccc1O2
inactive: DU-145 prostate 110% | K-562 leukemia 81.7% | MALME-3M melanoma 107% | SF-295 CNS 99.4% | UACC-257 melanoma 109% | HCT-15 colon 100% | HT29 colon 112% | SNB-75 CNS 103% | SNB-19 CNS 115% | PC-3 prostate 103% | SK-MEL-5 melanoma 79.9% | LOX IMVI melanoma 94.4% | CAKI-1 renal 95.5% | A498 renal 102% | HL-60(TB) leukemia 63.4% | MOLT-4 leukemia 75.5% | T-47D breast 103% | BT-549 breast 102% | HCC-2998 colon 120%
active: RXF 393 renal 0.357%

CCN(CC)CCOc1c(C(C)C)cccc1C(C)C
inactive: K-562 leukemia 111% | MALME-3M melanoma 107% | RXF 393 renal 112% | SF-295 CNS 93.8% | UACC-257 melanoma 94.8% | HCT-15 colon 98.4% | HT29 colon 95.4% | SNB-75 CNS 84.8% | SNB-19 CNS 106% | PC-3 prostate 101% | SK-MEL-5 melanoma 101% | LOX IMVI melanoma 99.5% | CAKI-1 renal 89.8% | A498 renal 82.1% | HL-60(TB) leukemia 107% | MOLT-4 leukemia 102% | T-47D breast 85.1% | BT-549 breast 123% | HCC-2998 colon 102%

CC(C)CCC1(CCO)C(=O)NC(=S)NC1=O
inactive: DU-145 prostate 107% | K-562 leukemia 120% | RXF 393 renal 120% | SF-295 CNS 103% | UACC-257 melanoma 100% | HCT-15 colon 91.7% | HT29 colon 99.3% | SNB-75 CNS 99.8% | SNB-19 CNS 105% | PC-3 prostate 87.8% | SK-MEL-5 melanoma 105% | LOX IMVI melanoma 104% | CAKI-1 renal 102% | A498 renal 93.7% | HL-60(TB) leukemia 98.1% | MOLT-4 leukemia 113% | T-47D breast 112% | BT-549 breast 109% | HCC-2998 colon 107%

CCOc1cc(/C=N\Nc2nnc(C)n2N)c(C)cc1N(CCCl)CCCl
inactive: DU-145 prostate 27.8% | RXF 393 renal 29.7% | HCT-15 colon 25.5% | HT29 colon 23.9% | SNB-75 CNS 24.1% | SNB-19 CNS 14.2% | CAKI-1 renal 11.8% | T-47D breast 12.6% | BT-549 breast 17%
active: K-562 leukemia 7.77% | SF-295 CNS -26.6% | UACC-257 melanoma -5.96% | PC-3 prostate 7.23% | SK-MEL-5 melanoma -47.3% | LOX IMVI melanoma 1.98% | A498 renal -26% | HL-60(TB) leukemia -48.9% | MOLT-4 leukemia -9.42% | HCC-2998 colon 3.97%

COC(=O)C(=[N+]=[N-])C(=O)OC
inactive: DU-145 prostate 112% | K-562 leukemia 95.5% | MALME-3M melanoma 110% | RXF 393 renal 102% | SF-295 CNS 101% | UACC-257 melanoma 96.4% | HCT-15 colon 105% | HT29 colon 101% | SNB-75 CNS 80.6% | SNB-19 CNS 103% | PC-3 prostate 92.3% | SK-MEL-5 melanoma 104% | LOX IMVI melanoma 103% | CAKI-1 renal 109% | A498 renal 100% | HL-60(TB) leukemia 100% | MOLT-4 leukemia 105% | T-47D breast 109% | BT-549 breast 103% | HCC-2998 colon 108%
